# Inconclusive results are not listed. Activity calls are given as the source filed them. Calls follow the shape of the full dose curve; tested in HEK293 reporter line. Peptide text beside a SMILES is read from it.
# Assay: qHTS for Inhibitors of the Functional Ribonucleoprotein Complex (vRNP) of Lassa (LASV) Arenavirus: LASV Primary Screen - GLuc reporter signal (AID 1347082); also: nearly all actives have a fitted effect of over 60% in size
# Settings: LASV minigenome vRNP, Gaussia luciferase reporter; series mostly up to 57.5 µM; activity change, negative = inhibition: at the top concentration
# % is scaled to controls: 0 for no effect and ±100 for the full control effect.
Structure (SMILES),"activity change, negative = inhibition",Potency
N[C@H](Cc1c[nH]c2ccccc12)C(=O)O,-6.35% (inactive),–
CCn1cc(C(=O)O)c(=O)c2cc(F)c(N3CCN(C)CC3)cc21,–,inactive
CCN[C@H]1C[C@H](C)S(=O)(=O)c2sc(S(N)(=O)=O)cc21,–,inactive
CC(C)Cc1ccc(C(C)C(=O)OCc2ccccn2)cc1 (stereo not drawn),-3.81% (inactive),–
CCC(=O)Nc1ccc(O)cc1,1.67% (inactive),–
CCN(CC)CC1CCCCN1CC(=O)N1c2ccccc2C(=O)Nc2cccnc21 (stereo not drawn),3.59% (inactive),–
CC(=O)O[C@]1(C(C)=O)CC[C@H]2[C@@H]3C=C(Cl)C4=CC(=O)CC[C@]4(C)[C@H]3CC[C@@]21C,0.739% (inactive),–
O=C(O)c1cccnc1Nc1cccc(C(F)(F)F)c1,–,inactive
CCCCC1C(=O)N(c2ccccc2)N(c2ccc(O)cc2)C1=O (stereo not drawn),-1.32% (inactive),–
Cc1ccc(O)c(-n2nc3ccccc3n2)c1,3.56% (inactive),–
CN1CCC(=C2c3ccccc3Sc3ccccc32)CC1,-11.3% (inactive),–
NC(=O)NNc1ccccc1,-10.4% (inactive),–
CN1CCN(c2c(F)cc3c(=O)c(C(=O)O)cn(CCF)c3c2F)CC1,–,inactive
c1cc(CN2CCCCC2)cc(OCCCNc2nc3ccccc3s2)c1,0.914% (inactive),–
CCCCN(CCCC)CC(O)c1cc(Cl)cc2c1-c1ccc(Cl)cc1/C2=C/c1ccc(Cl)cc1 (stereo not drawn),-5.34% (inactive),–
CC(=O)N[C@@H](CO)C(=O)N[C@@H](CC(=O)O)C(=O)N[C@@H](CCCCN)C(=O)N1CCC[C@H]1C(=O)O (Ac-SDKP-OH),-2.77% (inactive),–
CN(C)C(=O)Nc1ccc(Cl)c(Cl)c1,-11.7% (inactive),–
Cc1c(C)c2c(c(C)c1OC(=O)CCC(=O)OCCO)CC[C@@](C)(CCC[C@H](C)CCC[C@H](C)CCCC(C)C)O2,-76.8% (inactive),–
CC(C)NC(=O)c1ccc(C=O)cc1,12.9% (inactive),–
CCC(C)(C)c1ccc(CC(C)CN2C[C@@H](C)O[C@@H](C)C2)cc1 (stereo partly drawn),–,inactive

Structure (SMILES),"activity change, negative = inhibition",Potency
CC(=O)Nc1ccn(C2COC(COC(=O)c3ccccc3)O2)c(=O)n1 (stereo not drawn),-5.1% (inactive),–
CCN(CC)C(=O)N1CCN(C)CC1,-0.0721% (inactive),–
O=C(CCC1CCN(Cc2ccccc2)CC1)c1ccc2c(c1)NCCCC2,-4.21% (inactive),–
O=C(O)/C=C/c1ccc(Cn2ccnc2)cc1,6.01% (inactive),–
CC1(C)OC[C@@H](COC(=O)CCc2ccc(OC[C@@H](O)CNCCNC(=O)N3CCOCC3)cc2)O1,12.6% (inactive),–
Clc1ccc(C(Cn2ccnc2)OCc2ccsc2Cl)c(Cl)c1 (stereo not drawn),–,inactive
Cc1cc(=O)oc2cc(O)ccc12,–,inactive
Cc1cccc(C)c1NC(=O)C(C)N (stereo not drawn),–,inactive
CCCOc1ccccc1-c1nc2n[nH]nc2c(=O)[nH]1,–,inactive
COCCc1ccc(OCC2CO2)cc1 (stereo not drawn),-8.63% (inactive),–
CC[C@H](c1ccc(O)cc1)[C@@H](CC)c1ccc(O)cc1,-5.96% (inactive),–
CCC1Nc2cc(Cl)c(S(N)(=O)=O)cc2S(=O)(=O)N1 (stereo not drawn),-8.21% (inactive),–
OC[C@@H](O)[C@H](O)[C@H](O)[C@@H](O)CO,–,inactive
NCc1ccccc1Sc1ccccc1CO,-0.77% (inactive),–
CO/N=C(\C(=O)O)c1csc(NC(=O)CCl)n1,0.186% (inactive),–
CCOC(=O)c1c(N)sc2c1CCN(Cc1ccccc1)C2,-7.37% (inactive),–
CCc1nnc(NS(=O)(=O)c2ccc(N)cc2)s1,2.61% (inactive),–
CC1CCCCN1CCCOC(=O)c1ccc(OC2CCCCC2)cc1 (stereo not drawn),4.38% (inactive),–
O=C(O)Cc1ccc2c(c1)C(=O)c1ccccc1CO2,-0.345% (inactive),–

# Assay: qHTS for Inhibitors of the Functional Ribonucleoprotein Complex (vRNP) of Lassa (LASV) Arenavirus: Viability assay - alamar blue signal for LASV Primary Screen (AID 1347083); also: nearly all actives have a fitted effect of over 80% in size
# Settings: cell viability, alamar blue fluorescence (LASV minigenome counter-screen); series mostly up to 57.5 µM; activity change, negative = reduced viability: at the top concentration
Structure (SMILES),"activity change, negative = reduced viability",Potency
N[C@H](Cc1c[nH]c2ccccc12)C(=O)O,-3.22% (inactive),–
CCn1cc(C(=O)O)c(=O)c2cc(F)c(N3CCN(C)CC3)cc21,–,inactive
CCN[C@H]1C[C@H](C)S(=O)(=O)c2sc(S(N)(=O)=O)cc21,–,inactive
CC(C)Cc1ccc(C(C)C(=O)OCc2ccccn2)cc1 (stereo not drawn),0.683% (inactive),–
CCC(=O)Nc1ccc(O)cc1,-17.6% (inactive),–
CCN(CC)CC1CCCCN1CC(=O)N1c2ccccc2C(=O)Nc2cccnc21 (stereo not drawn),-0.0304% (inactive),–
CC(=O)O[C@]1(C(C)=O)CC[C@H]2[C@@H]3C=C(Cl)C4=CC(=O)CC[C@]4(C)[C@H]3CC[C@@]21C,-1.28% (inactive),–
O=C(O)c1cccnc1Nc1cccc(C(F)(F)F)c1,–,inactive
CCCCC1C(=O)N(c2ccccc2)N(c2ccc(O)cc2)C1=O (stereo not drawn),2.11% (inactive),–
Cc1ccc(O)c(-n2nc3ccccc3n2)c1,10.6% (inactive),–
CN1CCC(=C2c3ccccc3Sc3ccccc32)CC1,-2.51% (inactive),–
NC(=O)NNc1ccccc1,0.0452% (inactive),–
CN1CCN(c2c(F)cc3c(=O)c(C(=O)O)cn(CCF)c3c2F)CC1,–,inactive
c1cc(CN2CCCCC2)cc(OCCCNc2nc3ccccc3s2)c1,6.92% (inactive),–
CCCCN(CCCC)CC(O)c1cc(Cl)cc2c1-c1ccc(Cl)cc1/C2=C/c1ccc(Cl)cc1 (stereo not drawn),-2.32% (inactive),–
CC(=O)N[C@@H](CO)C(=O)N[C@@H](CC(=O)O)C(=O)N[C@@H](CCCCN)C(=O)N1CCC[C@H]1C(=O)O (Ac-SDKP-OH),-0.0067% (inactive),–
CN(C)C(=O)Nc1ccc(Cl)c(Cl)c1,1.08% (inactive),–
Cc1c(C)c2c(c(C)c1OC(=O)CCC(=O)OCCO)CC[C@@](C)(CCC[C@H](C)CCC[C@H](C)CCCC(C)C)O2,-170% (inactive),–
CC(C)NC(=O)c1ccc(C=O)cc1,12.1% (inactive),–
CCC(C)(C)c1ccc(CC(C)CN2C[C@@H](C)O[C@@H](C)C2)cc1 (stereo partly drawn),–,inactive

Structure (SMILES),"activity change, negative = reduced viability",Potency
CC(=O)Nc1ccn(C2COC(COC(=O)c3ccccc3)O2)c(=O)n1 (stereo not drawn),-31.3% (inactive),–
CCN(CC)C(=O)N1CCN(C)CC1,10.2% (inactive),–
O=C(CCC1CCN(Cc2ccccc2)CC1)c1ccc2c(c1)NCCCC2,-1.98% (inactive),–
O=C(O)/C=C/c1ccc(Cn2ccnc2)cc1,-2.79% (inactive),–
CC1(C)OC[C@@H](COC(=O)CCc2ccc(OC[C@@H](O)CNCCNC(=O)N3CCOCC3)cc2)O1,-1.15% (inactive),–
Clc1ccc(C(Cn2ccnc2)OCc2ccsc2Cl)c(Cl)c1 (stereo not drawn),–,inactive
Cc1cc(=O)oc2cc(O)ccc12,–,inactive
Cc1cccc(C)c1NC(=O)C(C)N (stereo not drawn),–,inactive
CCCOc1ccccc1-c1nc2n[nH]nc2c(=O)[nH]1,–,inactive
COCCc1ccc(OCC2CO2)cc1 (stereo not drawn),-4.2% (inactive),–
CC[C@H](c1ccc(O)cc1)[C@@H](CC)c1ccc(O)cc1,5.24% (inactive),–
CCC1Nc2cc(Cl)c(S(N)(=O)=O)cc2S(=O)(=O)N1 (stereo not drawn),3.37% (inactive),–
OC[C@@H](O)[C@H](O)[C@H](O)[C@@H](O)CO,–,inactive
NCc1ccccc1Sc1ccccc1CO,9.85% (inactive),–
CO/N=C(\C(=O)O)c1csc(NC(=O)CCl)n1,0.156% (inactive),–
CCOC(=O)c1c(N)sc2c1CCN(Cc1ccccc1)C2,-1.09% (inactive),–
CCc1nnc(NS(=O)(=O)c2ccc(N)cc2)s1,2.98% (inactive),–
CC1CCCCN1CCCOC(=O)c1ccc(OC2CCCCC2)cc1 (stereo not drawn),-2.97% (inactive),–
O=C(O)Cc1ccc2c(c1)C(=O)c1ccccc1CO2,16.5% (inactive),–

# Reference: PubChem BioAssay (NCATS)
